Calls of active or inactive are those of the source. Unless noted, how the calls were made is not given here.
Legend:
[1] = anti-His antibody binders, primary screen, artefact control for SMM control protein annotation, biochemical, small-molecule microarray, 635 nm fluorescence (AID 1128); details: anti-His Alexa647 antibody binding, higher = more signal;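 further: score merges feature fluorescence with signal-to-noise for each printed compound spot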
[2] = test system: Human papillomavirus type 1a E7 protein (residues 1-88); assay: HPV1a E7 small-molecule binders, primary screen, biochemical, small-molecule microarray, residues 1-88, 635 nm (AID 1129); details: small-molecule microarray binding, fluorescence 635 nm; higher = more signal
[3] = target: Focal adhesion kinase 1 (Homo sapiens) (UniProt Q05397); assay: small-molecule microarray binders of FAK, primary screen, biochemical, 635/667 nm fluorescence, BSA, DTT (AID 1130); details: PTK2 binding, 635 nm fluorescence, higher = more signal;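 further: composite of spot emission at 667 nm and signal to noise over triplicate slides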
[4] = test system: Fibrinogen (Alexa647-labelled); assay: fibrinogen binders on compound microarrays, profiling panel, artefact control for SMM control-protein annotation, biochemical, small-molecule microarray, 635/667 nm fluorescence (AID 1131); details: fibrinogen-A647 binding fluorescence, higher = more signal;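 further: z-score merges 667 nm fluorescence with per-spot signal-to-noise over triplicate slides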
[5] = target: Follistatin (Homo sapiens) (UniProt P19883); assay: follistatin binders on small-molecule microarrays, primary screen, biochemical, small-molecule microarray, 635/667 nm fluorescence (AID 1132); details: FST binding, 635 nm fluorescence, higher = more signal
[6] = target: Fibroblast growth factor 2 (Homo sapiens) (UniProt P09038); assay: FGF2 binders on small-molecule microarrays, primary screen, biochemical, small-molecule microarray, 635/667 nm fluorescence (AID 1133); details: small-molecule microarray binding, FGF2, fluorescence 635/667; higher = more signal
[7] = mitochondrial membrane potential change in A549 cells, profiling panel, cell-based, JC-1 fluorescence, basal, 24 h, 100 nL (AID 1138); details: higher = more signal;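 further: A549 lung adenocarcinoma cells under basal conditions with no added stimulus; test concentration not given here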
[8] = test system: Lefty1; assay: Lefty1 binders on small-molecule microarrays, primary screen, biochemical, small-molecule microarray, 635/667 nm fluorescence (AID 1139); details: small-molecule microarray binding, fluorescence 635/667; higher = more signal
[9] = test system: wheat germ agglutinin (Triticum aestivum), Alexa647-labelled; assay: wheat germ agglutinin binders on compound microarrays, profiling panel, artefact control for SMM control-protein annotation, biochemical, small-molecule microarray, 635/667 nm fluorescence (AID 1140); details: WGA-A647 binding, 635 nm fluorescence, higher = more signal;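 further: score merges 667 nm feature emission with signal to noise over triplicate slides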
[10] = target: Luciferin 4-monooxygenase (Photinus pyralis) (UniProt P08659); assay: firefly luciferase enzyme inhibitors, primary screen, biochemical, luminescence, purified enzyme, 2006 set (AID 1141); details: SteadyGlo luminescence, 30 min, higher = more signal, called active from +8 up or from −8 down;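 further: cell-free assay with purified firefly luciferase at 100 ng per well in PBS; test concentration not given here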
[11] = test system: Wnt5a (protein binding on small-molecule microarray); assay: Wnt5a binders on small-molecule microarray, primary screen, biophysical, 635/667 nm fluorescence (AID 1142); details: 635 nm fluorescence, higher = more signal;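 further: fluorescence read at 667 nm with signal to noise per printed feature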
[12] = cell viability in Huh7 cells, primary screen, cytotoxicity control for HCV replication inhibitor project, CellTiter-Glo luminescence, basal, 48 h (AID 1143); details: Huh7 HCV replicon, higher = more signal, called active from +8 up or from −8 down;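 further: Huh7 hepatoma cells carrying a hepatitis C replication reporter with no stimulus; test concentration not given here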
[13] = P. aeruginosa biofilm formation inhibitors, primary screen, PAO1 strain, BacTiter-Glo luminescence, LB-PBS (AID 1144); details: 12 h, higher = more signal
[14] = CREB reporter modulators without forskolin, primary screen, cell-based, PC12, CRE-LacZ reporter, unstimulated (AID 1145); details: no forskolin, luminescence, 4.5 h, higher = more signal, called active from +8 up or from −8 down
[15] = CREB reporter modulators under forskolin, primary screen, cell-based, PC12, CRE-LacZ reporter, forskolin-stimulated (AID 1146); details: luminescence, 4.5 h, higher = more signal, called active from +8 up or from −8 down;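 further: PC12 cells with 6xCRE LacZ reporter stimulated by forskolin 10 µM; beta-galactosidase reporter signal reflecting CREB driven transcription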
[16] = target: Streptavidin (Streptomyces avidinii) (UniProt P22629); assay: streptavidin binders on small-molecule microarray, primary screen, artefact control for SMM compound annotation, biophysical, 635/667 nm fluorescence (AID 1147); details: streptavidin binding, higher = more signal;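 further: signal reflects streptavidin binding to arrayed compounds as a control protein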
[17] = small-molecule binders of probe aInhba, primary screen, biochemical, small-molecule microarray, 635/667 nm fluorescence (AID 1148); details: higher = more signal;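 further: score merges 667nm spot fluorescence with signal-to-noise for antibody binding to printed compounds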
[18] = target: Torsin-1A (Homo sapiens) (UniProt O14656); assay: torsin A binders from cell lysate, primary screen, small-molecule microarray, wild-type, 635/667 nm (AID 1149); details: COS7 hTOR1A-WT lysate, 635 nm fluorescence, higher = more signal
[19] = target: Torsin-1A (Homo sapiens) (UniProt O14656); assay: small-molecule binders of mutant TOR1A in lysate, primary screen, cell lysate, small-molecule microarray, COS7 lysate, 635/667 nm fluorescence (AID 1150); details: COS7 hTOR1A mutant lysate, 635 nm fluorescence, higher = more signal;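 further: score pools 667 nm emission and signal to noise measuring lysate protein binding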
[20] = test system: Sonic hedgehog protein (Shh); assay: small-molecule binders of Shh protein, primary screen, biochemical, small-molecule microarray, 635/667 nm fluorescence (AID 1151); details: small-molecule microarray binding, 635 nm fluorescence; higher = more signal;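 further: Shh protein binding to compounds spotted on small-molecule microarray slides; score combines spot fluorescence intensity with signal-to-noise across triplicate slides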

Chain of Luciferin 4-monooxygenase (Photinus pyralis) (P08659 whole entry, looked up): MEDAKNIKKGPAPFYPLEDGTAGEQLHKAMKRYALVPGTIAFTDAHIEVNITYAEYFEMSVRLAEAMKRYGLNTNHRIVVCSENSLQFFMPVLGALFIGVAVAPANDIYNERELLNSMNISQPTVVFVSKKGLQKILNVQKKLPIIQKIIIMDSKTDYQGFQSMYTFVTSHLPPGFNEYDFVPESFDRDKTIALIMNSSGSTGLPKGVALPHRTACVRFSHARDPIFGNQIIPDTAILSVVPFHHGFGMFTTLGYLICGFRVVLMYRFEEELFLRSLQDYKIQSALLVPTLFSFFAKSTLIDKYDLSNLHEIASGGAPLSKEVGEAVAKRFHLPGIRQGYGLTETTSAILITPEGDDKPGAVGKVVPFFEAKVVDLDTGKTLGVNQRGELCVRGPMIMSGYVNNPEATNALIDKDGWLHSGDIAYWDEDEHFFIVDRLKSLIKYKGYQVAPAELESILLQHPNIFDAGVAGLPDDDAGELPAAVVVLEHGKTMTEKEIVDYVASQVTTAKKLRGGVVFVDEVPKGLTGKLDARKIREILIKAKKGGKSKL
Chain of Torsin-1A (Homo sapiens) (O14656 whole entry, looked up): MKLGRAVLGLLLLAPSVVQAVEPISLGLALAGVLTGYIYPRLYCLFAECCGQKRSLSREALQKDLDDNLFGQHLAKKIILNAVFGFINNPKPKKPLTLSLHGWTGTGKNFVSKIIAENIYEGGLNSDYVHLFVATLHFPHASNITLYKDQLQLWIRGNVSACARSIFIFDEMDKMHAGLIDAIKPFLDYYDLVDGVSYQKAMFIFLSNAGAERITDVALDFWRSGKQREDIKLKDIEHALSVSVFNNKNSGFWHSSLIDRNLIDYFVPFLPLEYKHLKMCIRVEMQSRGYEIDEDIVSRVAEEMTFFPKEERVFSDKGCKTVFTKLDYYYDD
Chain of Streptavidin (Streptomyces avidinii) (P22629 whole entry, looked up): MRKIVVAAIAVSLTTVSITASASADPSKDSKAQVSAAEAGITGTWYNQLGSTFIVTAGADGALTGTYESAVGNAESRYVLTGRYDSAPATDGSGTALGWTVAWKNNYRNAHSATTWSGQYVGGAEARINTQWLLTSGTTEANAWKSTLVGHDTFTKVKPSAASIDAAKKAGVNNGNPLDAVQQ
Chain of Focal adhesion kinase 1 (Homo sapiens) (Q05397 whole entry, looked up): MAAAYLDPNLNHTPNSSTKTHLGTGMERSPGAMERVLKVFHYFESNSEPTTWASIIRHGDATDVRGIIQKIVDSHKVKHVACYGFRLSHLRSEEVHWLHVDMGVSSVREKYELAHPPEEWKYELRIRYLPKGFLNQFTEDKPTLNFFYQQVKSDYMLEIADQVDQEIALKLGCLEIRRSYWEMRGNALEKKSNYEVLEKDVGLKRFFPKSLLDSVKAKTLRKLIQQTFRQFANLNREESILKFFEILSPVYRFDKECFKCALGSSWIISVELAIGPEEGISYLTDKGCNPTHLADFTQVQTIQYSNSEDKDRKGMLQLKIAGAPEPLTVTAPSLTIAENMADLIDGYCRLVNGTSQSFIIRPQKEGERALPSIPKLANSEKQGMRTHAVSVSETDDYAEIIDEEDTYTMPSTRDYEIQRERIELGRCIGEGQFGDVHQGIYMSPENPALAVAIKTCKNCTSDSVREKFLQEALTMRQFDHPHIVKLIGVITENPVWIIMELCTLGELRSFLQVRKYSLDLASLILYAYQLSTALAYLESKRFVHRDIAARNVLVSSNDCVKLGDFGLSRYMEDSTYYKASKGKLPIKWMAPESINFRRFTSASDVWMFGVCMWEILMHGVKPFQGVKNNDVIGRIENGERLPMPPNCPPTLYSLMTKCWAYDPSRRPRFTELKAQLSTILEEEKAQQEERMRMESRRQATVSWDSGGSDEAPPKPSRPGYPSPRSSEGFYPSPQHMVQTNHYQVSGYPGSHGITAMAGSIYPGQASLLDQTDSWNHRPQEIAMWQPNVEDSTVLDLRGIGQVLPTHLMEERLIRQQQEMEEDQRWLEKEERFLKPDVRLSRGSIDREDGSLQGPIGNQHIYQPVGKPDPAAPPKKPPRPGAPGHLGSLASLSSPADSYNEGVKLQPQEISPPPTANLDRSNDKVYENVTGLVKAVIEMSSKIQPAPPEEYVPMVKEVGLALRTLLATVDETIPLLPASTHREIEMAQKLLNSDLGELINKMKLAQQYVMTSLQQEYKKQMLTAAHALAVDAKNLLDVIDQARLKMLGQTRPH
Chain of Follistatin (Homo sapiens) (P19883 whole entry, looked up): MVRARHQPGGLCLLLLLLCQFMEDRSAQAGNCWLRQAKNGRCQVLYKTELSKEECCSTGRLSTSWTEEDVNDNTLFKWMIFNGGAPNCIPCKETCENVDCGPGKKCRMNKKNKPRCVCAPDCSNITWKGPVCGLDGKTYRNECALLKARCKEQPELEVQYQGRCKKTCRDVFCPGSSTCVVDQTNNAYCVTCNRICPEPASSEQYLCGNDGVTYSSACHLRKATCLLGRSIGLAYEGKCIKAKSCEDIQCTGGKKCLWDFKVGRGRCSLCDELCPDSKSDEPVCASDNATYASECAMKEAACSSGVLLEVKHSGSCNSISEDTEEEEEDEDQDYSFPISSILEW
Chain of Fibroblast growth factor 2 (Homo sapiens) (P09038 whole entry, looked up): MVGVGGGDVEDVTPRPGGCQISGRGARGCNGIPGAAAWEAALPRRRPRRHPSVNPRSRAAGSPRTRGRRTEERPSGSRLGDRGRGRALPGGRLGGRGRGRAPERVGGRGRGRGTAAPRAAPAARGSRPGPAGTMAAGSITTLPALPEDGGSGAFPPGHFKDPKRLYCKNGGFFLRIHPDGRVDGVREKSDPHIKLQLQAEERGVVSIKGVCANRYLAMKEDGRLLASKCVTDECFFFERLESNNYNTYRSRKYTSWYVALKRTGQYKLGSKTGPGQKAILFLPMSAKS

Cc1ccc(S(=O)(=O)N2[C@@H](c3ccccc3)C(C(=O)O)=CC[C@H]2c2ccc(F)cc2)cc1
composite z-score [1]: 0.686 | composite z-score [2]: 1.29 | composite z-score [3]: 0.779 | composite z-score [4]: 1.13 | composite z-score [5]: 0.164 | composite z-score [6]: -1.34 | z-score [7]: -0.679 | composite z-score [8]: 1.36 | composite z-score [9]: 1.05 | z-score [10]: 2.52 (inactive) | composite z-score [11]: 0.148 | z-score [12]: -1.85 (inactive) | z-score [13]: -0.8 (inactive) | z-score [14]: -0.676 (inactive) | z-score [15]: 0.398 (inactive) | composite z-score [16]: 1.4 | composite z-score [17]: 0.0403 | composite z-score [18]: 1.33 | composite z-score [19]: 1.64 | composite z-score [20]: 0.193

COc1ccc([Si](C)(C)[C@@H]2[C@@H](CC(=O)N3Cc4ccccc4C[C@H]3CO)O[C@]3(C(=O)N(Cc4ccc(I)cc4)c4ccccc43)[C@H]2C)cc1
composite z-score [1]: 0.521 | composite z-score [2]: 0.963 | composite z-score [3]: 0.0916 | composite z-score [4]: 0.838 | composite z-score [5]: 1.59 | composite z-score [6]: 1.65 | z-score [7]: -0.26 | composite z-score [8]: 1.58 | composite z-score [9]: 0.373 | z-score [10]: 0.798 (inactive) | composite z-score [11]: 0.206 | z-score [12]: -6.3 (inactive) | z-score [13]: 0.199 (inactive) | z-score [14]: -0.477 (inactive) | z-score [15]: 0.0658 (inactive) | composite z-score [16]: 0.143 | composite z-score [17]: -0.101 | composite z-score [18]: 0.211 | composite z-score [19]: 0.204 | composite z-score [20]: 1.94

Cc1c(NC(=O)/C(C#N)=C/C=C/c2ccc([N+](=O)[O-])cc2)c(=O)n(-c2ccccc2)n1C
composite z-score [1]: 2.04 | composite z-score [2]: 1.18 | composite z-score [3]: -0.0384 | composite z-score [4]: 1.02 | composite z-score [5]: 1.06 | composite z-score [6]: 1.11 | z-score [7]: 0.138 | composite z-score [8]: 0.78 | composite z-score [9]: 0.685 | z-score [10]: -4.99 (inactive) | composite z-score [11]: 0.388 | z-score [12]: -0.997 (inactive) | z-score [13]: 1.12 (inactive) | z-score [14]: 0.829 (inactive) | z-score [15]: 0.732 (inactive) | composite z-score [16]: 1.32 | composite z-score [17]: 0.0301 | composite z-score [18]: 0.321 | composite z-score [19]: 0.468 | composite z-score [20]: 0.569

COCCCNC(=O)[C@@]1(CCC(=O)OC(C)(C)C)N=C(c2ccc(OCCCO)cc2)O[C@H]1c1ccccc1
composite z-score [1]: 2.41 | composite z-score [2]: 1.22 | composite z-score [3]: 0.0039 | composite z-score [4]: 0.986 | composite z-score [5]: 1.36 | composite z-score [6]: 0.295 | z-score [7]: 1.42 | composite z-score [8]: -0.568 | composite z-score [9]: 0.597 | z-score [10]: -0.173 (inactive) | composite z-score [11]: 0.581 | z-score [12]: 0.0272 (inactive) | z-score [13]: -0.029 (inactive) | z-score [14]: -1.29 (inactive) | z-score [15]: -0.391 (inactive) | composite z-score [16]: 0.471 | composite z-score [17]: 0.113 | composite z-score [18]: 0.725 | composite z-score [19]: 1.12 | composite z-score [20]: -0.119

C=CC[C@]1(C(=O)NCCN2CCOCC2)N=C(c2ccc(OCCCO)cc2)O[C@H]1c1ccccc1
composite z-score [1]: 0.566 | composite z-score [2]: 0.845 | composite z-score [3]: 0.0827 | composite z-score [4]: -0.212 | composite z-score [5]: 1.44 | composite z-score [6]: 1.8 | z-score [7]: 0.654 | composite z-score [8]: 0.918 | composite z-score [9]: 0.496 | z-score [10]: 0.601 (inactive) | composite z-score [11]: 0.891 | z-score [12]: -0.541 (inactive) | z-score [13]: 0.154 (inactive) | z-score [14]: 2.55 (inactive) | z-score [15]: -0.0077 (inactive) | composite z-score [16]: 0.416 | composite z-score [17]: 0.119 | composite z-score [18]: 2.03 | composite z-score [19]: 1.44 | composite z-score [20]: 0.638

O=C1O[C@@H](c2ccccc2)[C@@H](c2ccccc2)N2[C@@H](c3ccc(OCCO)cc3)[C@]3(C(=O)Nc4ccc(C#CC5=CCCCC5)cc43)[C@@H](C(=O)Nc3nc4ccccc4s3)[C@H]12
composite z-score [1]: 0.22 | composite z-score [2]: 0.525 | composite z-score [3]: -0.0302 | composite z-score [4]: 0.99 | composite z-score [5]: 0.593 | composite z-score [6]: 1.25 | z-score [7]: -2.31 | composite z-score [8]: 0.547 | composite z-score [9]: 0.453 | z-score [10]: -2.64 (inactive) | composite z-score [11]: 0.256 | z-score [12]: -1.89 (inactive) | z-score [13]: -1.2 (inactive) | z-score [14]: -0.698 (inactive) | z-score [15]: -0.797 (inactive) | composite z-score [16]: 0.549 | composite z-score [17]: -0.145 | composite z-score [18]: -0.0561 | composite z-score [19]: 0.0025 | composite z-score [20]: 1.43

O=C1NC(=O)C2C1C=CC(C(O)C(O)CO)N2Nc1ccccn1 (stereo not given)
composite z-score [1]: 0.37 | composite z-score [2]: 0.434 | composite z-score [3]: -0.201 | composite z-score [4]: 0.485 | composite z-score [5]: 0.176 | composite z-score [6]: -0.0885 | z-score [7]: 0.767 | composite z-score [8]: 0.0364 | composite z-score [9]: 0.333 | z-score [10]: -1.41 (inactive) | composite z-score [11]: 0.146 | z-score [12]: 0.165 (inactive) | z-score [13]: -0.893 (inactive) | z-score [14]: 0.0603 (inactive) | z-score [15]: 0.0702 (inactive) | composite z-score [16]: 0.0832 | composite z-score [17]: -0.168 | composite z-score [18]: 0.435 | composite z-score [19]: 0.344 | composite z-score [20]: 0.199

Cc1ccc(S[C@]2(C(=O)NC(C)C)CC(=O)N(Cc3ccccc3)[C@@H]2c2ccc(CO)cc2I)cc1
composite z-score [1]: -1.01 | composite z-score [2]: -0.781 | composite z-score [3]: -0.0673 | composite z-score [4]: -0.771 | composite z-score [5]: -1.35 | composite z-score [6]: -0.409 | z-score [7]: 1.32 | composite z-score [8]: -1.64 | composite z-score [9]: -1.09 | z-score [10]: -0.629 (inactive) | composite z-score [11]: -0.114 | z-score [12]: -1.99 (inactive) | z-score [13]: 1.2 (inactive) | z-score [14]: 0.0548 (inactive) | z-score [15]: 0.0831 (inactive) | composite z-score [16]: -0.864 | composite z-score [17]: -0.128 | composite z-score [18]: -0.782 | composite z-score [19]: 0.0888 | composite z-score [20]: -0.421

[N-]=[N+]=Nc1ccccc1C[C@]1(C(=O)N2CCCCC2)N=C(c2ccc(OCCCO)cc2)O[C@H]1c1ccccc1
composite z-score [1]: 2.69 | composite z-score [2]: 1.2 | composite z-score [3]: 0.307 | composite z-score [4]: 0.934 | composite z-score [5]: 1.26 | composite z-score [6]: 1.38 | z-score [7]: -0.0876 | composite z-score [8]: 0.225 | composite z-score [9]: 1.22 | z-score [10]: -1.99 (inactive) | composite z-score [11]: 0.982 | z-score [12]: -4.56 (inactive) | z-score [13]: 0.0619 (inactive) | z-score [14]: -0.506 (inactive) | z-score [15]: -0.0671 (inactive) | composite z-score [16]: 1.15 | composite z-score [17]: 0.696 | composite z-score [18]: 0.351 | composite z-score [19]: 0.402 | composite z-score [20]: 1.05

Reference: PubChem BioAssay
